From article PMC7819943, “Rice protein-binding microarrays: a tool to detect cis-acting elements near promoter regions in rice”
Whole data set: some 68,000 sequences, median “fluorescence intensity (a.u.)” near 9,100, cut for the highest 2% near 16,000. Only a selection was taken, and the highest values are over-represented in it overall.

These sequences were tested against OsWRKY34 (Oryza sativa, UniProt Q0JBA9 1-250) (assay: protein-binding microarray (RPBM); PBS, 2% BSA, 51.3 ng/ul salmon testes DNA, 50 uM zinc acetate, 200 nM TF, 25 C, 1 h; high values mean tight binding). Conditions: protein: recombinant; tags: N-terminal polyhistidine and DsRed monomer fusion (pET32a); label: CyDye5-dUTP incorporated in the synthesized complementary strand; 3' TTTTT single-stranded linker to array surface; dsDNA, one strand shown.
Sequence of OsWRKY34 (Q0JBA9 entry or part of it): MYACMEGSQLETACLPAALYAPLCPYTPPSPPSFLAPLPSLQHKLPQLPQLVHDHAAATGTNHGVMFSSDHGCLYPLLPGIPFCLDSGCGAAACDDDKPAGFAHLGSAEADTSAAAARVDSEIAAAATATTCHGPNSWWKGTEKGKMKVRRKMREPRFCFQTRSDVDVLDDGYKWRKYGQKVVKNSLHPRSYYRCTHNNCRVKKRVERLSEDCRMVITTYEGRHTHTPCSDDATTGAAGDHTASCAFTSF
Procedure, shortened: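 A custom Agilent array was converted to double-stranded form by primer extension with Cy5-dUTP and blocked with 2% BSA. Protein at 200 nM in PBS with 2% BSA, salmon testes DNA and 50 µM zinc acetate was applied for 1 h at 25 °C, followed by washing. The proteins were polyhistidine–DsRed N-terminal fusions of transcription factors, expressed in E. coli BL21-CodonPlus and Ni–NTA-purified. The binding signal is per-feature fluorescence intensity (arbitrary units) from an Axon 4000B scanner.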

Sequence | binding signal
AGTACTCCTCCGTTCTAAATTAGATGTCGTTTTGATTTTTCGGAGTCACCTAGTGCAG | 8570 fluorescence intensity (a.u.)
TAATACTTTATGCGTGACTTATCTTTTTAAATTTTTTTCACGGAGTCACCTAGTGCAG | 8970 fluorescence intensity (a.u.)
CGTTGACTTTTTAAAATATATTTGACCGTTCGTCTTATTCCGGAGTCACCTAGTGCAG | 24100 fluorescence intensity (a.u.)
GACGTATCATAGTCTCTGTTTAGATTTCTAGTACTATGATCGGAGTCACCTAGTGCAG | 9340 fluorescence intensity (a.u.)
CTCTCGCTCTTTTATTTTTTTTCCTTGTTTCCTTTCGTGTCGGAGTCACCTAGTGCAG | 12100 fluorescence intensity (a.u.)
AAGAACACAACACACTTGATATATATACCTCACACACACTCGGAGTCACCTAGTGCAG | 8060 fluorescence intensity (a.u.)
ATCATCCCATCCCATCTCATCCGTCCATCCGCCAACTCATCGGAGTCACCTAGTGCAG | 12300 fluorescence intensity (a.u.)
AGTTAAAACCGCTACTCCACTCCTCCCATTGCATAATTTTCGGAGTCACCTAGTGCAG | 9400 fluorescence intensity (a.u.)
TCATATATGAGTTTGTGGGTGTGGGTGTTTGCGAGCTTTTCGGAGTCACCTAGTGCAG | 30700 fluorescence intensity (a.u.)
CCGCCGCCATCAAGTCCGCCATCATGACCACCGGTGAGAACGGAGTCACCTAGTGCAG | 8490 fluorescence intensity (a.u.)
GGTTGGCAGCGGCGGCGGAGGTGGGGAGAGGCGGGTGGTTCGGAGTCACCTAGTGCAG | 13600 fluorescence intensity (a.u.)
CGTATGCTCCTTAGGTGATACTATGTCCCTATTTGCTTCACGGAGTCACCTAGTGCAG | 8180 fluorescence intensity (a.u.)
CTCTAACAGTCTGCTATTATATCTGCTCTCATGCGTCATCCGGAGTCACCTAGTGCAG | 11100 fluorescence intensity (a.u.)
GGTTTGGGGTGGTTTATTGTACAATAAAGATAAAGTTACCCGGAGTCACCTAGTGCAG | 19000 fluorescence intensity (a.u.)
TGATCGAGAGAGGTGTTGTTGGAAGCTTGGTTGGTTGGGGCGGAGTCACCTAGTGCAG | 9000 fluorescence intensity (a.u.)
TGCTCTCTCTCGTGTGGTCTGGTCCGCGCGCTCGTGTATACGGAGTCACCTAGTGCAG | 9150 fluorescence intensity (a.u.)
GTTTGTCGTAGTAGTTTATTTTTGACACCGGCTTTCAAATCGGAGTCACCTAGTGCAG | 9880 fluorescence intensity (a.u.)
CTCTTCTCCTCCAAGGATGGGGAGGTGGGGATGGTGGGGACGGAGTCACCTAGTGCAG | 19400 fluorescence intensity (a.u.)
CGGGGCGTGAGGGGTTATGAGTATATTTGTATTTTTTTTTCGGAGTCACCTAGTGCAG | 18400 fluorescence intensity (a.u.)
ACACTTTCTCTCTTGTACACTTTCATTTCACGTGTCTAAACGGAGTCACCTAGTGCAG | 17500 fluorescence intensity (a.u.)
AGTGGTGATCGCCGCGGTTGGGTTTCTTGGATTGGGCTGTCGGAGTCACCTAGTGCAG | 8720 fluorescence intensity (a.u.)

Sequence | binding signal
GGAAAAGAACACCGGTCCATTTTGCAACTATTGTGAAGTTCGGAGTCACCTAGTGCAG | 8220 fluorescence intensity (a.u.)
ATTTATTAGTTTGATCCCTCTTTTATCACCATGTATTGCCCGGAGTCACCTAGTGCAG | 8570 fluorescence intensity (a.u.)
CTAAATTGTATTTCTATATGGACTTTGCTTTTTCTTTTTCCGGAGTCACCTAGTGCAG | 10900 fluorescence intensity (a.u.)
GACCACTAGCAGCCTCGTAACGTTTGCCTCATTTCATCAGCGGAGTCACCTAGTGCAG | 10500 fluorescence intensity (a.u.)
GGTCAATTTAGGGCACACACCAAACCAGCCCTTACAACTTCGGAGTCACCTAGTGCAG | 8620 fluorescence intensity (a.u.)
AATGTTTGACACCGTTGACTTTTTAGTACGTGTTTGTCCACGGAGTCACCTAGTGCAG | 30200 fluorescence intensity (a.u.)
TATTTGATGCCGTTGACTTTTTTAAATATGTTTGACCGTTCGGAGTCACCTAGTGCAG | 20900 fluorescence intensity (a.u.)
CTGGATTGATTGGGAGTGTTGGGTTTCGGGCTAGATCTGGCGGAGTCACCTAGTGCAG | 9850 fluorescence intensity (a.u.)
ATCCATTTCCAGCTTCGTCTTCATCTTGGCTTGGCGCGCTCGGAGTCACCTAGTGCAG | 17800 fluorescence intensity (a.u.)
CACTTTTTCATGGATTTTTACTTATTTAATGATTTTTTATCGGAGTCACCTAGTGCAG | 8240 fluorescence intensity (a.u.)
TAATTTTTATAGGCCTGTTCATATTTTCTACCGTTGATTTCGGAGTCACCTAGTGCAG | 10300 fluorescence intensity (a.u.)
TGATATCTTTTTCTTTAATGACTTTCCGTGTTTTCAACGTCGGAGTCACCTAGTGCAG | 8090 fluorescence intensity (a.u.)
GCCGCCATCCCCACCATCGCCGTCGCCGTCGCCTCGCCTCCGGAGTCACCTAGTGCAG | 13300 fluorescence intensity (a.u.)
ATTGCATCGCCCATTTCGCTCATGGATCAGTAGGTAGCCACGGAGTCACCTAGTGCAG | 8190 fluorescence intensity (a.u.)
CCCCATTTTCTTTGTTTCTACTTCTCTTTCCCTTTCTTGTCGGAGTCACCTAGTGCAG | 10700 fluorescence intensity (a.u.)
GTGTGTGCTGTGGTGGAGAGGAGAAAGGGAGGAAGAAGAGCGGAGTCACCTAGTGCAG | 8140 fluorescence intensity (a.u.)
TTCTGAACCGTGTTAAAATGCTACAAAATTTTCCCTTTTTCGGAGTCACCTAGTGCAG | 8570 fluorescence intensity (a.u.)
TCTGTATGGTCTACTTGTTTGATTGATTGATAATTTTACACGGAGTCACCTAGTGCAG | 9240 fluorescence intensity (a.u.)
GGAGTGTGGCGGAGCGGGAGTTCGCGGGCGGACGGCGGGGCGGAGTCACCTAGTGCAG | 11700 fluorescence intensity (a.u.)
CCGTGGTGGTACGCGCGCGCTGCGTACGTTTTTTTTTCTTCGGAGTCACCTAGTGCAG | 9450 fluorescence intensity (a.u.)
TCGTTTTTCTCTTTAGTGTGTGTGTGTTGCGTTTTTGCAACGGAGTCACCTAGTGCAG | 10300 fluorescence intensity (a.u.)
